Source: PubChem BioAssay (EPA / NIEHS)
Records with an inconclusive call do not appear. Some compounds were tested as several samples or in several runs, with calls that do not always agree. Activity calls are given as the source filed them. The calls were made as follows, unless noted: active = hit-call score of the fitted dose curve at least 0.9, where 1 is the maximum; inactive = score below 0.9.

Key:
[1] = target: Glucocorticoid receptor (Homo sapiens) (UniProt P04150); assay: ATG_GR_TRANS: Attagene TRANS-FACTORIAL HepG2 Assay for human Glucocorticoid Receptor (GR) (AID 2282978; active = hit-call score of the fitted dose curve at least 0.9, where 1 is the maximum;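 also: activators score as hits since higher reporter transcript over DMSO is fitted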); settings: HepG2 Attagene TRANS GR reporter, mRNA transcription
Summary of the method: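 Fluorescent capillary-electrophoresis quantitation of reporter mRNA is the readout, taken 24 h after dosing human HepG2 cells carrying transiently transfected GAL4-UAS reporter units activated by chimeric NR-GAL4 fusions; activity scored as induction over DMSO.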

[2] = target: Bile acid receptor (Homo sapiens) (UniProt Q96RI1); assay: ATG_FXR_TRANS: Attagene TRANS-FACTORIAL HepG2 Assay for Farnesoid X Receptor (FXR) (AID 2282979; active = hit-call score of the fitted dose curve at least 0.9, where 1 is the maximum;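 also: hits raise reporter mRNA above DMSO so AC50 marks FXR activation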); settings: HepG2 Attagene TRANS FXR-GAL4 reporter transcription
Summary of the method: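 Reporter transcripts from transfected HepG2 cells were measured 24 h after dosing, using RT-PCR with capillary electrophoresis of 6-FAM-labelled fragments. The read-out reflects activity of exogenous FXR-Gal4 chimera on GAL4-UAS units, with induction relative to DMSO.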

[3] = target: Oxysterols receptor LXR-alpha (Homo sapiens) (UniProt Q13133); assay: ATG_LXRa_TRANS: Attagene TRANS-FACTORIAL HepG2 Assay for human Liver X Receptor alpha (LXRa) (AID 2282980; active = hit-call score of the fitted dose curve at least 0.9, where 1 is the maximum); settings: HepG2 Attagene TRANS reporter, LXRa transactivation
Summary of the method: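 Chemical-induced reporter mRNA measured by RT-PCR with fluorescent labelling and capillary electrophoresis after 24 h dosing of transiently transfected HepG2 cells expressing exogenous NR-Gal4 chimeras; increases scored against DMSO baseline.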

[4] = target: Oxysterols receptor LXR-beta (Homo sapiens) (UniProt P55055); assay: ATG_LXRb_TRANS: Attagene TRANS-FACTORIAL HepG2 Assay for human Liver X Receptor beta (LXRb) (AID 2282981; active = hit-call score of the fitted dose curve at least 0.9, where 1 is the maximum); settings: HepG2 Attagene TRANS GAL4-LXRb reporter, mRNA
Summary of the method: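 After 24 h chemical treatment of transfected HepG2 cells carrying exogenous NR-Gal4 chimeras, reporter mRNA was quantified by fluorescent RT-PCR and capillary electrophoresis; activity taken as increase over DMSO controls.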

[5] = ATG_M_06_TRANS: Attagene TRANS-FACTORIAL HepG2 Assay for M06 Transcription Factor (Internal Marker) (AID 2282983; active = hit-call score of the fitted dose curve at least 0.9, where 1 is the maximum); settings: HepG2 Attagene TRANS M06 internal marker reporter
Summary of the method: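 Background-control reporter readout: after 24 h chemical exposure of transiently transfected HepG2 (GAL4-UAS reporter units), mRNA quantified by RT-PCR with fluorescent labeling and capillary electrophoresis. Gain-of-signal fitting against DMSO baseline.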

[6] = target: Transcriptional activator Myb (Homo sapiens) (UniProt P10242); assay: ATG_Myb_CIS: Attagene CIS-FACTORIAL HepG2 Assay for human Myeloblastosis (Myb) Proto-Oncogene Transcription Factor (AID 2282986); settings: HepG2 Attagene CIS-FACTORIAL Myb reporter transcription; actives raise or lower the signal
Summary of the method: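 Reporter transcript levels, quantified by fluorescent RT-PCR and capillary electrophoresis, serve as the read-out. Transfected HepG2 cells carrying cis-promoter reporter units are dosed for 24 hours, and curves are fitted bidirectionally against DMSO controls.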

[7] = target: Nuclear respiratory factor 1 (Homo sapiens) (UniProt Q16656); assay: ATG_NRF1_CIS: Attagene CIS-FACTORIAL HepG2 Assay for human Nuclear Respiratory Factor 1 (NRF1) Orphan Gene (AID 2282987); settings: HepG2 NRF1 cis-element reporter, Attagene multiplex; actives raise or lower the signal
Summary of the method: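 Multiplexed cis-reporter assay, HepG2 cells, 24 h treatment. Total RNA → oligo(dT) RT → PCR with reporter-specific primers → 6-FAM primer extension → HpaI cut → CE. Bidirectional fit vs DMSO.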

[8] = ATG_NFI_CIS: Attagene CIS-FACTORIAL HepG2 Assay for human Nuclear Factor I (NFI) (AID 2282989); settings: HepG2 cis-regulatory reporter, NFI response element transcription; actives raise or lower the signal
Summary of the method: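 Transient MRTU transfection of HepG2 → 24 h chemical dosing → total RNA, oligo(dT) RT → PCR, 6-FAM primer extension, HpaI cut → capillary electrophoresis. Endpoint fitted bidirectionally relative to DMSO.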

[9] = target: Myc proto-oncogene protein (Homo sapiens) (UniProt P01106); assay: ATG_Myc_CIS: Attagene CIS-FACTORIAL HepG2 Assay for human Myelocytomatosis (Myc) Proto-Oncogene Transcription Factor (AID 2282990); settings: HepG2, Attagene cis-reporter transcription factor activity; actives raise or lower the signal
Summary of the method: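 Cells of the HepG2 human liver line bear multiple cis-driven reporter transcription units. Reporter mRNA after 24 h exposure is reverse-transcribed, amplified, labelled and resolved by capillary electrophoresis, with gain- or loss-of-signal fitting relative to DMSO.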

[10] = ATG_NF_kB_CIS: Attagene CIS-FACTORIAL HepG2 Assay for human Nuclear Factor Kappa B (NF-kB) (AID 2282991); settings: HepG2 Attagene cis-factorial NF-kB reporter mRNA; actives raise or lower the signal
Summary of the method: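 Transient MRTU transfection of human HepG2 liver cells → 24 h chemical exposure → total RNA, oligo(dT) RT → PCR, 6-FAM primer extension, HpaI digest 2 h 37 C → CE fragment analysis. Bidirectional fitting, DMSO negative control.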

[11] = ATG_NRF2_ARE_CIS: Attagene CIS-FACTORIAL HepG2 Assay for human Nuclear Factor Erythroid 2 Related Factor 2 (NFR2) response to Antioxidant Response Elements (ARE) (AID 2282992); settings: HepG2 Attagene ARE/NRF2 reporter, transcription factor activity; actives raise or lower the signal
Summary of the method: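 Endogenous transcription factor activity read out as reporter transcript levels (RT-PCR plus capillary electrophoresis, fluorescence) in transiently transfected HepG2 cells. Measured at 24 h after dosing; gain or loss of signal fitted versus DMSO.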

[12] = ATG_Oct_MLP_CIS: Attagene CIS-FACTORIAL HepG2 Assay for human Octamer-Binding Transcription Factor (Oct) (AID 2282993); settings: HepG2 Attagene cis-factorial Oct reporter, mRNA; actives raise or lower the signal
Summary of the method: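 Transient MRTU transfection of HepG2 → 24 h compound treatment → RNA isolation, reverse transcription, PCR → 6-FAM primer extension, HpaI digest → capillary electrophoresis. Activity fitted both directions against DMSO.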

[13] = target: Cellular tumor antigen p53 (Homo sapiens) (UniProt P04637); assay: ATG_p53_CIS: Attagene CIS-FACTORIAL HepG2 Assay for human p53 Transcription Factor (AID 2282994); settings: HepG2 p53 cis-element reporter, Attagene mRNA; actives raise or lower the signal
Summary of the method: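 Endogenous p53 activity read in transiently transfected HepG2 from a cis-element-driven reporter transcript after 24 h exposure. RNA reverse-transcribed, PCR-amplified, fluorescently labelled and sized by capillary electrophoresis; gain or loss fitted against DMSO baseline.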

[14] = BSK_3C_TissueFactor: BioMAP Diversity Plus: 3C Assay for Tissue Factor Biomarker Activity (AID 2282997); settings: BioMAP 3C HUVEC, tissue factor biomarker readout; actives raise or lower the signal
Summary of the method: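 Tissue factor on primary human umbilical vein endothelium was read by ELISA 24 h after dosing, gain or loss relative to DMSO. Cytotoxicity ran alongside via SRB (0.1%, TCA-fixed, 560 nm).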

[15] = BSK_3C_uPAR: BioMAP Diversity Plus: 3C Assay for Urokinase-type plasminogen activator receptor (uPAR) Biomarker Activity (AID 2282998); settings: BioMAP 3C HUVEC, uPAR biomarker ELISA; actives raise or lower the signal
Summary of the method: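 ELISA readout of uPAR on human vascular endothelium (umbilical vein primary cells), taken 24 h after chemical dosing. Increases and decreases are both fitted relative to DMSO vehicle.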

[16] = BSK_3C_VCAM1: BioMAP Diversity Plus: 3C Assay for Vascular cell adhesion molecule 1 (VCAM1) Biomarker Activity (AID 2282999); settings: BioMAP 3C HUVEC, VCAM1 ELISA, cytokine-stimulated; actives raise or lower the signal
Summary of the method: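 Activity fitted in both directions relative to DMSO, with ELISA measurement of the surface marker on primary HUVEC (3C) at 24 h post-treatment; parallel SRB staining (0.1% SRB, TCA-fixed, 560 nm) flagged overt cytotoxicity.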

[17] = BSK_4H_Eotaxin3: BioMAP Diversity Plus: 4H Assay for Eotaxin 3 Biomarker Activity (AID 2283000); settings: primary human endothelial cells (HUVEC); actives raise or lower the signal
Summary of the method: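 Human umbilical vein endothelial cells (BSK_4H system) dosed with test chemical; Eotaxin-3 (CCL26) measured by ELISA 24 h after dosing. Bidirectional curve fitting relative to DMSO negative control as baseline.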

[18] = target: Hepatocyte nuclear factor 4-alpha (Homo sapiens) (UniProt P41235); assay: ATG_HNF4a_TRANS: Attagene TRANS-FACTORIAL HepG2 Assay for human Hepatocyte Nuclear Factor 4 alpha (HNF4a) (AID 2282982; active = hit-call score of the fitted dose curve at least 0.9, where 1 is the maximum); settings: HepG2 HNF4a transactivation reporter, mRNA readout
Summary of the method: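 Activity of an exogenous HNF4a–Gal4 fusion scored as induced GAL4-UAS reporter transcripts after 24 h chemical exposure of transfected human HepG2 cells. Read-out via RT-PCR with 6-FAM labelling and capillary electrophoresis; rise over DMSO baseline.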

[19] = ATG_M_32_TRANS: Attagene TRANS-FACTORIAL HepG2 Assay for M32 Transcription Factor (Internal Marker) (AID 2282984; active = hit-call score of the fitted dose curve at least 0.9, where 1 is the maximum); settings: HepG2 Attagene TRANS M32 internal marker reporter
Summary of the method: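 Internal background reporter in transfected HepG2: after 24 h chemical exposure, RNA reverse-transcribed, reporter cDNA amplified, fluorescently labelled and HpaI-cut, then sized by capillary electrophoresis. Gain of signal fitted against DMSO control.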

Measured: AC50

Sequence of Transcriptional activator Myb (Homo sapiens) (P10242 whole entry, looked up): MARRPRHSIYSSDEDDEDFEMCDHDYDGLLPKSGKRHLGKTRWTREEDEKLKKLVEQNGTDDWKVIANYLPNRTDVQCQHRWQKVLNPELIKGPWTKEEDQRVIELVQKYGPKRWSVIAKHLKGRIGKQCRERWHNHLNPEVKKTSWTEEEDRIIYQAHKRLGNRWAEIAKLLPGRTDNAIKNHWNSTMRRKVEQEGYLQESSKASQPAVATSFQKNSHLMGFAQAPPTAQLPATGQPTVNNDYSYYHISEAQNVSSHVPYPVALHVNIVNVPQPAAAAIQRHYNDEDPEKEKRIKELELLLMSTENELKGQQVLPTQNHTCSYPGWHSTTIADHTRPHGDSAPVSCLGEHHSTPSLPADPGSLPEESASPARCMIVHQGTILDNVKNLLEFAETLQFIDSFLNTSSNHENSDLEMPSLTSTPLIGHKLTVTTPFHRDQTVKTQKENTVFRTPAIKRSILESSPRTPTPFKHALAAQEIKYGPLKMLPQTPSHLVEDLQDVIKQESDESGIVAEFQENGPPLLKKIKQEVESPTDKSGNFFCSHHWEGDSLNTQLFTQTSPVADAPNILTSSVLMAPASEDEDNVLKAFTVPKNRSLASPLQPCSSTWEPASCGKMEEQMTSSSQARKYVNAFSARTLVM
Sequence of Glucocorticoid receptor (Homo sapiens) (P04150 whole entry, looked up, the tested form may be a part): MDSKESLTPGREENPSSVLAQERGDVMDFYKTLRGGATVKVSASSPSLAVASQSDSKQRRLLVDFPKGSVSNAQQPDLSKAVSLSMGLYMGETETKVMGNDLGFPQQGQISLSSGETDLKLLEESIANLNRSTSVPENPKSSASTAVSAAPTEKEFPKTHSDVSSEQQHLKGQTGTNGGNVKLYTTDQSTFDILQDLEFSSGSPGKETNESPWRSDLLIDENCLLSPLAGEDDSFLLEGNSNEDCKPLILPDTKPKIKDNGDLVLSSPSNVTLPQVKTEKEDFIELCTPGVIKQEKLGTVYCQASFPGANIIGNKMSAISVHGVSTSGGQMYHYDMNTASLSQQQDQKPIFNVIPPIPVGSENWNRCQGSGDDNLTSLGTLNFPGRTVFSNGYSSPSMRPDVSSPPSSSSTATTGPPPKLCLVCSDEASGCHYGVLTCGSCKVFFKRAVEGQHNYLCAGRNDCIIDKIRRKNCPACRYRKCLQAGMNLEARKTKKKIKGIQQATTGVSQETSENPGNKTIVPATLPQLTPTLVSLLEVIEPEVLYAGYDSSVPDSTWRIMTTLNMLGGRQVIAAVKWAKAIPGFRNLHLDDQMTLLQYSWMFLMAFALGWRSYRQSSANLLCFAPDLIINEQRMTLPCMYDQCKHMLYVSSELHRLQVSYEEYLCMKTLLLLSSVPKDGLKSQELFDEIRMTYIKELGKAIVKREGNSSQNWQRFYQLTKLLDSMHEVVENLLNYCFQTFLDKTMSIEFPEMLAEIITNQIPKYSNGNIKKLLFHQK
Sequence of Oxysterols receptor LXR-alpha (Homo sapiens) (Q13133 whole entry, looked up, the tested form may be a part): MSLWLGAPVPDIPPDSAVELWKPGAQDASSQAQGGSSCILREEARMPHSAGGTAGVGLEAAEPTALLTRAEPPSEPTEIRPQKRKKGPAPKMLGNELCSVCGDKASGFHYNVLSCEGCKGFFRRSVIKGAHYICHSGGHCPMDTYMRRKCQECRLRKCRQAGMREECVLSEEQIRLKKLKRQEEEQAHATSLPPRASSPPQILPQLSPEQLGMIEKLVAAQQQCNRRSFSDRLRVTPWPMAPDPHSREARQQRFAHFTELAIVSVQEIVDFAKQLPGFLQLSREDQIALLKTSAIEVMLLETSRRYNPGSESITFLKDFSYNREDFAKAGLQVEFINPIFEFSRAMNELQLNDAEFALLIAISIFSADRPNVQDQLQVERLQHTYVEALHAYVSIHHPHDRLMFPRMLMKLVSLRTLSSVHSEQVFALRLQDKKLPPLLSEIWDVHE
Sequence of Cellular tumor antigen p53 (Homo sapiens) (P04637 whole entry, looked up): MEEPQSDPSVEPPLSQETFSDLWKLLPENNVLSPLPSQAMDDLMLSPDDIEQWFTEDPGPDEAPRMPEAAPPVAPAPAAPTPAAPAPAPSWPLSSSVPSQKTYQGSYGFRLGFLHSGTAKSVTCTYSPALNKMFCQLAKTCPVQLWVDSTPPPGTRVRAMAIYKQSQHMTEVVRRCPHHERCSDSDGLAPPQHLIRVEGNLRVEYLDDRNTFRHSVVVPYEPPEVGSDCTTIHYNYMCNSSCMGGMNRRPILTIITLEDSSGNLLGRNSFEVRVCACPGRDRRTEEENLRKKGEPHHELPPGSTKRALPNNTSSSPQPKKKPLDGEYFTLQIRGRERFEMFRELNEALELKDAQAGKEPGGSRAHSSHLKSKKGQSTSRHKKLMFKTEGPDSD
Sequence of Bile acid receptor (Homo sapiens) (Q96RI1 whole entry, looked up, the tested form may be a part): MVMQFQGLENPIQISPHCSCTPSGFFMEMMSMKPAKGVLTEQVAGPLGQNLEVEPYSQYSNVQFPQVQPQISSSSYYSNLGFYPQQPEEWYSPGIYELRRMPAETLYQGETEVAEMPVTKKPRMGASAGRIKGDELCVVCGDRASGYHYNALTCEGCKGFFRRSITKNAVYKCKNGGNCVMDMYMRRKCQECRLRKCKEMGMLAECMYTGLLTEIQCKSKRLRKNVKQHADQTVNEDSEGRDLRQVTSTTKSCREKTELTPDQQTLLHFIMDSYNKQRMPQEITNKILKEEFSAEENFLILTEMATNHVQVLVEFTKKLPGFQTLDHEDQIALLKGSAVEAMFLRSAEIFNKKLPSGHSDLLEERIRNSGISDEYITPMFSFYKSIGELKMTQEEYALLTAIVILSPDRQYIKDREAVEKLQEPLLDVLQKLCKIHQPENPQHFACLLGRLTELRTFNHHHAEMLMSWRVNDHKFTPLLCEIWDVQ
Sequence of Oxysterols receptor LXR-beta (Homo sapiens) (P55055 whole entry, looked up, the tested form may be a part): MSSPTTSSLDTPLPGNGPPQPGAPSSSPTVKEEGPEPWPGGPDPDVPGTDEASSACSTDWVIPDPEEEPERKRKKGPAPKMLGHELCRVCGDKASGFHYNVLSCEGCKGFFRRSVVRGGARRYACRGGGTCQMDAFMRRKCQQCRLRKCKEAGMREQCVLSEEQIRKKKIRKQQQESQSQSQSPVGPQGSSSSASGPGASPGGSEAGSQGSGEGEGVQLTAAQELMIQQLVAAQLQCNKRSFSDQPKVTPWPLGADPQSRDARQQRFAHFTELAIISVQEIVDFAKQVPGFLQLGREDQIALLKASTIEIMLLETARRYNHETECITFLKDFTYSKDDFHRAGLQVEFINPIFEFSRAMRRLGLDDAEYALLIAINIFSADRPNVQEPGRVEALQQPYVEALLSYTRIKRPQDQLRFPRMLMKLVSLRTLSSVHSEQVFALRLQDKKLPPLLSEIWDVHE
Sequence of Nuclear respiratory factor 1 (Homo sapiens) (Q16656 whole entry, looked up): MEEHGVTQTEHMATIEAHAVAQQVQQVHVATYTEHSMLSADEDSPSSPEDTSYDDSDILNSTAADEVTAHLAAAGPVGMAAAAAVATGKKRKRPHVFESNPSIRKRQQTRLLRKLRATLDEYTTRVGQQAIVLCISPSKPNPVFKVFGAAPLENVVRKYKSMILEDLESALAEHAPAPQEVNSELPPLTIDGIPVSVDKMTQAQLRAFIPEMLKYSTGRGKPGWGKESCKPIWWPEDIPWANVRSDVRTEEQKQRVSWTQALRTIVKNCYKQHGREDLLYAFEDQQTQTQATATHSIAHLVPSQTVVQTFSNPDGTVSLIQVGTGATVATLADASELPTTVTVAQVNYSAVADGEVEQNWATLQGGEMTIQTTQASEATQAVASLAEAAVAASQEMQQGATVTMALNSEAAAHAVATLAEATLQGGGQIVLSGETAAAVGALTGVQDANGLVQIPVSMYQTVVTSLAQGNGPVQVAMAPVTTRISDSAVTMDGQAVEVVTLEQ
Sequence of Myc proto-oncogene protein (Homo sapiens) (P01106 whole entry, looked up): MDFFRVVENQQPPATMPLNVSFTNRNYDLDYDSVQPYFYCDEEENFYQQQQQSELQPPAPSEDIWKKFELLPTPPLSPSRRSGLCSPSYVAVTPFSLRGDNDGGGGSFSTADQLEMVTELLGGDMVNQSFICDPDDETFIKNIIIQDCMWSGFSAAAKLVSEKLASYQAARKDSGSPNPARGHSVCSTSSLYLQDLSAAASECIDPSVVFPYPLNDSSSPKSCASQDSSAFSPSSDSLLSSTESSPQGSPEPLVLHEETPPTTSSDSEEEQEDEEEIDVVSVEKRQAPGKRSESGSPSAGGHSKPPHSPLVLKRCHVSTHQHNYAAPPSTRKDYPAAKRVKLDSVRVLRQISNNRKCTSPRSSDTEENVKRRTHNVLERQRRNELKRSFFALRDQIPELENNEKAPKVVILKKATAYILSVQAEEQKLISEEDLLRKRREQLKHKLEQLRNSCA
Sequence of Hepatocyte nuclear factor 4-alpha (Homo sapiens) (P41235 whole entry, looked up, the tested form may be a part): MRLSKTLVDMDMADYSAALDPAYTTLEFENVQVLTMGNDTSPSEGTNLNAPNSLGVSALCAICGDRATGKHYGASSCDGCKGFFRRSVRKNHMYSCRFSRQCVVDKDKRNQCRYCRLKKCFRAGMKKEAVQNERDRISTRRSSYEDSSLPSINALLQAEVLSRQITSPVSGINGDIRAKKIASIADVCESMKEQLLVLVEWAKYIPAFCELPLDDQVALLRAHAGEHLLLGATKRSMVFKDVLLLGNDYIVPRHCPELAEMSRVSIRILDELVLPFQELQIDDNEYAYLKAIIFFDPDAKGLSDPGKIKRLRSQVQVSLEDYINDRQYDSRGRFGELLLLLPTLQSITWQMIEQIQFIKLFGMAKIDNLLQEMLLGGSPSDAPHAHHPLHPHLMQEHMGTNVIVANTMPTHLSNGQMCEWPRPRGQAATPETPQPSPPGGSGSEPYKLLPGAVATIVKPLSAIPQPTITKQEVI

COc1cc(C(=O)NC2CCN(C)CC2)ccc1Nc1ncc2c(n1)N(C1CCCC1)CC(F)(F)C(=O)N2C
inactive: [1] | [2] | [3] | [4] | [5] | [6] | [7] | [9] | [10] | [11]
active: [8] 0.709 µM | [12] 1.07 µM | [13] 1.94 µM | [14] 5.9 µM | [15] 22.7 µM | [16] 19.1 µM | [17] 14.6 µM

Cc1cn([C@H]2C[C@H](N=[N+]=[N-])[C@@H](CO)O2)c(=O)[nH]c1=O
inactive: [1] | [2] | [4] | [18] | [5] | [19] | [6] | [7] | [8] | [9] | [10] | [11] | [12] | [13] | [14] | [15] | [16] | [17]

O=C1CCC(C2CCCCC2)CC1
inactive: [1] | [2] | [3] | [4] | [5] | [19] | [6] | [7] | [8] | [9] | [10] | [12] | [13] | [15] | [16] | [17]
active: [6] 147 µM | [9] 187 µM | [11] 100 µM [middle of 4 runs] | [13] 166 µM
